In the library only some 4% were active in any assay of this set; here they are far more common.
HIF-2a block: blocks HIF-2a reporter activity | 786-0 RCC cells HIF-2a reporter, luciferase luminescence, overnight | inhibition, % at 18.8 µM | actives 0.72% (n = 360,000) | AID 624352;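 active = inhibition of the luminescence signal of 40% or more relative to plate controls, in a single-dose primary screen at 18.75 µM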
KKLEB tox: counter-screen for CF NF-kB inhibitors: cytotoxicity | KKLEB CF airway cells viability, ATPlite luminescence, overnight; active compounds read low; cells stimulated with P. aeruginosa culture filtrate | activity change (cytotoxicity), % at 5 µM | actives 0.36% (n = 360,000) | AID 602141;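 active = corrected activity change at or below -50% at 5 µM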
Peg3 promoter: reduces Peg3 promoter-driven luciferase expression in HeLa. HeLa PEG-Prom luciferase reporter, luminescence, overnight. inhibition, % at 20 µM. actives 1.7% (n = 360,000). AID 588405;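 active = inhibition of at least 50% at 20 µM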
CF NFkB inh: blocks PAF-induced NF-kB reporter in cystic fibrosis cells. actives 0.86% (n = 360,000). inhibition, % at 5 µM. KKLEB NF-kB-GFP reporter, GFP fluorescence overnight;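 active = at least 50% inhibition at 5 µM, scaled per plate between neutral and stimulator controls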;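 also: PAF is a Pseudomonas aeruginosa culture filtrate used as stimulus; plate controls were PAF-stimulated DMSO wells for no effect and unstimulated DMSO wells for full effect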
TWEAK Fn14 block: TWEAK-Fn14 signaling inhibition | TWEAK-stimulated Fn14 reporter cells, luciferase luminescence, 8 h | inhibition, % at 10 µM | actives 2% (n = 360,000); in the data active = inhibition above about 50%
TROY signal inh: inhibitors of TROY-dependent NF-kB signaling. Q293 LMP1-TROYcd NF-kB luciferase reporter, 4 h. inhibition, % at 10 µM. actives 0.98% (n = 360,000). AID 1347056;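 active = compounds whose plate-normalised and pattern-corrected inhibition of the luciferase reporter signal at the single screening dose is 50% or more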
An asterisk follows results filed as active; . = not tested or not shown.

SMILES	HIF-2a block	KKLEB tox	Peg3 promoter	CF NFkB inh	TWEAK Fn14 block	TROY signal inh
C/C(N=Nc1nc2ccccc2s1)=N\Nc1ccccc1O	-18	-37	36	47	80*	7
Cc1cc(C)nc(NS(=O)(=O)c2ccc(NC(=O)C(C)C)cc2)n1	22	9	3	-12	-9	16
COc1ccc(-c2n[nH]c(C)c2-c2ccc(Cl)cc2)c(O)c1OC	15	-26	72*	-8	55*	42
O=C(Nc1ccc2c(c1)CCC2)c1ccccc1F	-117	11	-173	-61	28	-25
CCOC(=O)c1c(C)sc2c1N(C(=O)CCl)c1cc(Cl)ccc1S2	91*	-76*	87*	69*	39	12
Cc1ccc(-c2cc(C(F)F)n3ncc(C(=O)N4CCN(c5ccccn5)CC4)c3n2)cc1	-8	2	38	-1	5	5
CN(CCOc1ccc(Cl)cc1)C(=O)c1cccc(S(=O)(=O)N2CCN(c3ccccc3)CC2)c1	20	-1	16	13	50*	30
COc1ccc(CNCCC(c2ccc(OC(C)C)cc2)c2ccccc2OC)cc1OC (configuration not stated)	14	-8	87*	16	5	15
N#CCSc1n[nH]c2nc3c(c(=O)n12)C1(CCCCC1)Cc1ccccc1-3	4	11	21	7	-9	50*
CC1=C(C(=O)N(C)C)CC(CC(=O)NCCCN(C)C)C(=O)N1Cc1ccc(C(C)(C)C)cc1 (configuration not stated)	4	0	-10	1	-43	-13
O=[N+]([O-])c1cc(Cl)ccc1N1CCCC1	13	1	-2	14	0	16
Cc1csc(SCC(=O)Nc2cccc3nsnc23)n1	-86	-6	-75	64*	50	3
COc1cc(NC(=O)c2cc3c(C)nc4ccccc4c3o2)cc(OC)c1OC	-11	13	56*	-45	12	0
Cc1ccc(C)c(N2CCN(C(=O)CCS(=O)(=O)c3ccc4c(c3)NC(=O)C(C)S4)CC2)c1 (configuration not stated)	4	9	34	9	72*	44
COc1ccc2nc3c(cc2c1)c(NC(=O)c1cccs1)nn3CC(C)C	-108	2	25	-5	51*	4
Cc1ccc(N2CC(C(=O)NC3=NCCS3)CC2=O)cc1 (configuration not stated)	14	6	4	-14	-11	-7
CCN(c1cccc(C)c1)S(=O)(=O)c1ccc2c(c1)CCN2C(C)=O	26	1	30	-4	93*	35
CSc1ncnc2c1ncn2CCCN1CCN(c2ncccn2)CC1	0	9	-6	-4	3	3
O=C(Nc1ccc(F)cc1)C(c1cccc(F)c1)N1CCN(CC(=O)N2CCCC2)CC1 (configuration not stated)	8	.	.	.	.	.
NNC(=O)CN1CCN(c2ncc(C(F)(F)F)cc2Cl)CC1	13	-3	2	-3	3	20
CC1(C(=O)NCc2ccccc2)CCC(=O)N1CCOc1ccccc1 (configuration not stated)	9	5	7	-18	-18	9
O=C(OC(c1ccccc1)c1nccc2ccccc12)c1ccccc1 (configuration not stated)	-31	-12	-25	23	98*	87*
CCOC(=O)N1CCC(Nc2ncnc3c2cnn3-c2ccc(Cl)cc2)CC1	-85	-18	-61	3	49	50*
CC(=O)N(C)/C=C1\Sc2ccccc2C1=O	-10	-10	-1	8	-16	29
Cc1cc(C2=NNC(=NC3CC3)SC2)c(C)n1-c1ccccc1	91*	-14	103*	-10	96*	47
SMILES	HIF-2a block	KKLEB tox	Peg3 promoter	CF NFkB inh	TWEAK Fn14 block	TROY signal inh
C/C(=N\NC(=S)NC1CCCCC1)c1ccc(Cl)c(Cl)c1	-74	3	-14	-11	62*	41
CC(C)CC(NC(=O)C1CCC(C)CC1)C(=O)Nc1cccnc1 (configuration not stated)	6	5	7	5	2	2
CSc1cccc(NC(=S)N(CCCN2CCCC2)Cc2cccn2Cc2ccc(Cl)cc2)c1	-10	-13	108*	17	-14	-9
N/C(Cc1ccc([N+](=O)[O-])cc1)=N\OC(=O)c1ccc2ccccc2c1	-66	-8	81*	16	-3	59*
COc1cc(CSc2nnnn2-c2ccc(C)cc2)cc(OC)c1OC	1	-10	26	-1	48	54*
CC(=O)N(C)c1ccc(OCC(O)Cn2c3ccc(Cl)cc3c3cc(Cl)ccc32)cc1 (configuration not stated)	28	-13	61*	-6	48	63*
Cc1ccc(NC(=O)Cc2cc(C(=O)O)c3ccccc3n2)c(C)c1	-23	16	44	41	52*	43
CCOC(=O)C1(C)CCCN(C(=O)c2ccc(F)cc2Cl)C1 (configuration not stated)	8	-18	6	17	16	-13
Cc1ccc(NC(=O)CSc2nnc(-c3ccc(S(=O)(=O)N4CCCC4)cc3)o2)cc1C	6	4	60*	-4	-34	6
CC(C)N(C(C)C)S(=O)(=O)c1ccc(N2CCc3ccccc3C2)nc1	-124	-7	-168	16	58*	49
O=C(NC1CCCCCCC1)c1cc(COc2ccc3ncccc3c2)on1	16	-16	-10	13	52*	31
COc1cccc(CNc2nc3cc(-c4ccccc4)sc3c(=O)n2C)c1	-102	-2	-20	-2	30	19
Cc1cccc(C)c1NC(=O)CNC(=O)Cn1nc(C)c(C)c(C#N)c1=O	8	10	7	-15	9	18
COc1ccc(CCNC(=O)c2cc3c(=O)n4ccccc4nc3n(CCCN3CCOCC3)c2=N)cc1	17	-12	14	21	-3	-11
Cc1ccc(NC(=O)c2ccc(OCC3CCCO3)cc2)nc1 (configuration not stated)	-165	5	-303	-12	24	-25
CC(=O)OCC(=O)[C@@]12OC3(CCCC3)O[C@@H]1C[C@H]1[C@@H]3CCC4=CC(=O)C=C[C@]4(C)[C@@]3(F)[C@@H](O)C[C@@]12C	26	14	-4	82*	-25	17
O=C1c2ccccc2C2=Nc3ccccc3SC(c3cccc(F)c3)C12 (configuration not stated)	28	-18	58*	31	48	71*
O=C(Nc1nc(-c2ccccn2)cs1)c1ncc(Cl)c(Cl)c1Cl	2	-5	69*	2	-57	-46
Cc1nn(-c2ccccc2)c(C)c1/C=N/n1c(-c2ccc(Cl)cc2)n[nH]c1=S	8	3	53*	17	-23	12
COc1cccc(CN2CCN(C(=O)c3cc(-c4ccccn4)nc4ccc(Cl)cc34)CC2)c1	3	7	43	2	5	7
S=C(Nc1cccc(Cl)c1)N(CCCN1CCCC1)Cc1cccn1Cc1ccc(Cl)cc1	8	-34	100*	38	-11	10
O=c1cc(O)nc(-c2ccccc2)s1	-4	19	-4	-6	9	-1

Bioassay records: PubChem, Sanford-Burnham Center for Chemical Genomics
